Bioassay records from PubChem BioAssay.
Shown is part of a subset that was picked to be rich in hits.
RVFV N-RNA FP – inhibitors of RVFV nucleoprotein–RNA binding, primary screen, biochemical, fluorescence polarization; P21700; RVFV N-RNA binding; active compounds read low; % bound, % (no concentration beside the values); actives 0.1% (n = 20,000); in the data active = % bound below about 75%
Target sequence (P21700 whole entry, looked up): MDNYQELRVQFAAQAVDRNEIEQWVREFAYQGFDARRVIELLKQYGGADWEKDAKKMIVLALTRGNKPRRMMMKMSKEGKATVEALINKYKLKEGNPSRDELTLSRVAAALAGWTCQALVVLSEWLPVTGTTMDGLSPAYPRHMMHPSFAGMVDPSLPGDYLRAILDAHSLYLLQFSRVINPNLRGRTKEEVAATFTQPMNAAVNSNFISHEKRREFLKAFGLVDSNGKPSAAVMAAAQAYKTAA
Numbers stand for hits; i = inactive.

SMILES	RVFV N-RNA FP
Cc1cc(C)n(NC(=S)NC2CC3C=CC2C3)c(=O)c1C#N (stereo not given)	i
Cc1noc(C)c1NC(=O)NCc1csc(-c2cccs2)n1	i
CCCCN1Cc2c(n(CC(=O)c3ccccc3)c3cc(-c4ccccc4)nn3c2=O)C1=O	i
O=C(c1ccc(Cl)cc1)c1cnc2ncccn12	i
Cc1nnc(C)n1N1C(=O)c2cccc3cccc(c23)C1=O	i
COc1ccc(C2C(C#N)=C(SCC(=O)NCc3ccc4c(c3)OCO4)NC3=C2C(=O)CC(C)(C)C3)cc1 (stereo not given)	i
CCCC(=O)ON1C(=O)c2cccc3cccc(c23)C1=O	i
CC(C)C(=O)c1cc2c(cc1N)OCCO2	i
CC(Cn1cnc2ccccc21)C(=O)N=Nc1c(O)[nH]c2ccccc12 (stereo not given)	i
COc1ccc(C2=Nc3ccccc3SC(C(=O)O)C2)cc1 (stereo not given)	i
COc1ccc(O)cc1	i
CC(=O)N(C)c1ccc(N=Cc2ccc(O)cc2)cc1	i
CCc1cc(C(=O)Cc2ccc3c(c2)OCCCO3)c(O)cc1OC	i
CC(C)(C)NC(=O)c1ccccc1NC(=O)Nc1ccccc1	i
N#CC(C#N)=Cc1ccc(-c2cccs2)s1	i
C=CCN1C(=O)NC(=O)/C(=C\c2ccccc2)C1=O	i
O=C1/C(=C/c2ccccc2)Oc2c1ccc(O)c2CN1CCCC1	i
CC(=O)OC(C)(C)C(=O)/C=C/c1ccccc1	i
Nc1nnc2sc(SCC(=O)O)nn2c1=O	i
CCn1c(CCNC(=O)c2cccs2)nnc1SCc1ccc(Cl)c(Cl)c1	i
CCOC(=O)/C(C#N)=C/c1ccc(-c2cccs2)s1	18.8
Nc1nc2c(s1)c(=O)[nH]c(=O)n2-c1ccc(Cl)cc1	i
Cn1c(Cc2noc(-c3ccccc3)n2)nc2ccccc21	i
O=C1Nc2ccccc2/C1=C\c1c(Cl)[nH]c2ccccc12	i
O=C(CSc1nc2ccccc2[nH]1)Nc1ccc(C(=O)O)cc1	i
SMILES	RVFV N-RNA FP
CCN(CCO)c1nc(NC2CCCCC2)c2cnn(C)c2n1	i
O=C(Nc1c2c(nn1-c1ccccc1)CSC2)C1CCCCC1	i
CCN(CC)Cc1c(O)ccc2c1O/C(=C\c1ccccc1Cl)C2=O	50.7
COc1ccc(OC(C)C(=O)NCc2ccc3c(c2)OCO3)cc1 (stereo not given)	i
CCN(CC)Cc1c(O)ccc2cc(-c3ccc(OC)c(OC)c3)c(=O)oc12	i
COc1ccc(C2=CC(=O)C=CC2=O)cc1	52.0
CC(C)C(=O)Nc1ccccc1C(=O)O	i
O=C(Nc1ccccc1)N(Cc1ccco1)C1CCS(=O)(=O)C1 (stereo not given)	i
O=C(Nc1ccc2c(c1)OCO2)C(O)(c1ccccc1)c1ccccc1	i
Cc1cccn2cc(-c3cccc(S(=O)(=O)N(C)C)c3)nc12	i
CCOC(=O)c1c(C)[nH]c(/C=C2\C(=O)Nc3ccccc32)c1C	12.2
O=C1CC(N2CCOCC2)C(=O)N1 (stereo not given)	i
CCOC(=O)Cn1cc(/C=C2/C(=O)NC(=S)N(Cc3ccco3)C2=O)c2ccccc21	i
CSc1nnc2c(n1)OC(C)Nc1ccc(Br)cc1-2 (stereo not given)	i
COc1ccc(-c2cc(C3CC3)[nH]c(=S)c2C#N)cc1	i
CC1=NN(C(=O)CC#N)C(O)(c2ccccc2)C1 (stereo not given)	i
NC(=S)Cc1ccc(-c2csnn2)cc1	i
CCN(CC)CCNC(=O)c1c(C)[nH]c(/C=C2\C(=O)Nc3ccc(Cl)cc32)c1C	i
O=C1C=C(O)c2cccc3cccc1c23	45.2
CC(Sc1nc(N)cc(=O)[nH]1)C(=O)Nc1ccc(S(N)(=O)=O)cc1 (stereo not given)	i
O=C(O)/C=C/C(=O)Nc1ccc(Br)c(Cl)c1	i
CS(=O)(=O)N1CCN(S(C)(=O)=O)C2OCCOC21 (stereo not given)	i
CCOC(=O)/C(C#N)=C/N1CCCC1c1cccs1 (stereo not given)	i
C=CC1CN2CCC1CC2C(OC(=O)CCC(=O)O)c1ccnc2ccccc12 (stereo not given)	i
COc1ccc(C(=O)n2ccc(-c3cccs3)n2)cc1OC	i
SMILES	RVFV N-RNA FP
Oc1[nH]c2ccccc2c1C=NCc1ccc2c(c1)OCO2	i
O=C(O)/C=C/c1c(F)c(F)c(N2CCOCC2)c(F)c1F	i
NC(=O)N/N=C/c1ccc(OC(=O)c2ccco2)cc1	i
CCN(C(=O)C1CCCCC1)c1ccccc1C	i
Cc1cc(OCCON2C(=O)CCC2=O)c(C)cc1Cl	i
O=C(NC1CC1)c1ccccc1I	i
CCC(Sc1nc(NC(C)=O)c(NC(=O)c2cccs2)c(=O)[nH]1)C(=O)O (stereo not given)	i
NC(=O)COc1ccccc1O	i
COC(=O)c1cc(-c2ccc(OC)cc2)n[nH]1	i
Cc1ccc(OCCc2nc3ccccc3[nH]2)cc1	i
CCCCCC(=O)N1CC(C)OC(C)C1 (stereo not given)	i
O=C(CN1C(=O)S/C(=C\c2ccco2)C1=O)Nc1ccc(O)c(C(=O)O)c1	i
CC(C)(C)NC(=O)Cn1cc(S(=O)(=O)Cc2ccccc2)c2ccccc21	i
CCC(c1ccccc1)c1nnc(NC(=O)OC)s1 (stereo not given)	i
Cc1nnsc1C(=O)N(C)c1ccccc1	i
O=C(CSc1nc(=O)n2ccccc2n1)NC1CCCC1	i
Cc1c(NC(=O)CCCN2C(=O)/C(=C\c3ccco3)SC2=S)c(=O)n(-c2ccccc2)n1C	i
CN(Cc1ccccc1)C1(O)C(=O)Nc2ccc(Br)cc21 (stereo not given)	i
O=C1/C(=C/C=C/c2ccco2)SC(=S)N1C1CCCCC1	i
CCCN1CCC(NCCc2ccccc2OC)CC1	i
Cn1c(/C(C#N)=N/OC(=O)c2ccccc2)nc2ccccc21	i
